# Where “and” joins values, the source holds several entries; their conditions need not be identical. Equal values may be shown once. For some assays here: Entries with a potency or affinity are not part of this list. The source holds several records for some structures; these can differ, active in one and inactive in another. Calls of active or inactive are those of the source. Cut-off read from the data, not from the text of the source, unless noted: active = parasite load remaining mostly below about 12% (no sharp cut-off); inactive = mostly above about 10%.
# Assays:
# [1] = target: 6-phosphogluconate dehydrogenase, decarboxylating (Homo sapiens) (UniProt P52209); experiment: 6PGD enzyme inhibitors, primary screen, biochemical, human, recombinant enzyme, NADPH absorbance (AID 1159550;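 active = at least 20% inhibition of 6-phosphogluconate dehydrogenase activity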); conditions: recombinant 6PGD, NADPH absorbance 341 nm; at 10 µM; stronger effect = higher value
# Sequence of 6-phosphogluconate dehydrogenase, decarboxylating (Homo sapiens) (P52209 whole entry, looked up): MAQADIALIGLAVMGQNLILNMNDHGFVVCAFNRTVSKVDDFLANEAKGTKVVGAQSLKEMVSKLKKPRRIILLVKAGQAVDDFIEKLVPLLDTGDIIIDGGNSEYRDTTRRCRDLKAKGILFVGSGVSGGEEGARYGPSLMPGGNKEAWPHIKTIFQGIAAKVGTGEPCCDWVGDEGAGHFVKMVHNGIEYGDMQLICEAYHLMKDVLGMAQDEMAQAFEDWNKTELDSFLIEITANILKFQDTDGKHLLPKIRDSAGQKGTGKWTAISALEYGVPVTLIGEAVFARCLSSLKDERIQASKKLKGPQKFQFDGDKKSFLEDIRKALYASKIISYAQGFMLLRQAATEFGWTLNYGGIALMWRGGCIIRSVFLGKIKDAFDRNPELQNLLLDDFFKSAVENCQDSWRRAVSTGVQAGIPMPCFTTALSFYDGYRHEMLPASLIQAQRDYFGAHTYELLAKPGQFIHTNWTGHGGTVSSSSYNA
# [2] = differential killing of epithelial or mesenchymal cells, primary screen, imaging, PC-3E GFP, TEM4-18 mCherry, co-culture (AID 1345086;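 active = compounds killing one labelled cell type while sparing the other, by normalised counts and ratio limits, not self-fluorescent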;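 for all read-outs here: cells exposed to compound for 72 h before imaging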;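 for red/green cell ratio (normalised): normalised mesenchymal count divided by normalised epithelial count so high means epithelial killing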); conditions: imaging cell counts, at 1 µM; for red/green cell ratio (normalised): actives lie on both sides, counts scaled to control wells, 1 = unselective
# [3] = survival rescue of mitochondrial mutant cells in low glucose, primary screen, MELAS cybrids, Rieske KO mouse fibroblasts, CellTiter-Glo (AID 1508586;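 active = mean z-score across replicates of 1.96 or higher in either the MELAS or the Rieske mutant cell line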;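 note: z relative to plate mean and SD of compound and empty wells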)
# [4] = target: NAD(+) hydrolase SARM1 (Homo sapiens) (UniProt Q6SZW1); experiment: SARM1 TIR NADase inhibitors, cell lysate, NAD-Glo luminescence (AID 1508614;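 active = compound whose remaining NAD level is above about 45 nM, limit read from the data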;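 note: higher remaining NAD means stronger inhibition of SARM1 NADase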); conditions: SAM-TIR HEK293T lysate NADase, at 1 µM, stronger effect = higher value
# Sequence of NAD(+) hydrolase SARM1 (Homo sapiens) (Q6SZW1 whole entry, looked up, the tested form may be a part): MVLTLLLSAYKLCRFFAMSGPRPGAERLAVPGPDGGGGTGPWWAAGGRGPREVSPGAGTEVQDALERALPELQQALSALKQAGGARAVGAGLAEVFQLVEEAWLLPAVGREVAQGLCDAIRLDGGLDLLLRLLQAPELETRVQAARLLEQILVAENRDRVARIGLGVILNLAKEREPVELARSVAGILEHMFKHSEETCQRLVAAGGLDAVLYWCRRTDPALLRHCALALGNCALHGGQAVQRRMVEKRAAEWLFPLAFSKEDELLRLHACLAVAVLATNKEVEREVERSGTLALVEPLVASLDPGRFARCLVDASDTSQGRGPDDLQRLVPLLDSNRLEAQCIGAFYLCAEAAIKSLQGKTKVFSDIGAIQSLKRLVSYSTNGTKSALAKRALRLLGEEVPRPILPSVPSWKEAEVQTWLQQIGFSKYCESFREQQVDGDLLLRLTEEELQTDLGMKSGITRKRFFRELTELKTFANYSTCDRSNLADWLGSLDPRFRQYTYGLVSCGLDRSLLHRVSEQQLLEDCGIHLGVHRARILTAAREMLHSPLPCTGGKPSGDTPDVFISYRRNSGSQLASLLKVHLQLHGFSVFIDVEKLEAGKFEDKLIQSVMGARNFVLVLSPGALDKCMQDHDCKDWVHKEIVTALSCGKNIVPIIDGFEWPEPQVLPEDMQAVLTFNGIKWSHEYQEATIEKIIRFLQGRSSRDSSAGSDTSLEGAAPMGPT
# [5] = target: Mitogen-activated protein kinase 7 (Homo sapiens) (UniProt Q13164); experiment: ERK5 transactivation activators in reporter cells, primary screen, cell-based, HTS (AID 1508626;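 active = luciferase signal above three times the same-plate solvent-only control wells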;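 note: luciferase driven by Gal4-ERK5 fusion binding five Gal4 sites before minimal TATA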); conditions: HeLa Gal4-ERK5 transactivation, 18 h, at 5 µM, stronger effect = higher value
# Sequence of Mitogen-activated protein kinase 7 (Homo sapiens) (Q13164 whole entry, looked up, the tested form may be a part): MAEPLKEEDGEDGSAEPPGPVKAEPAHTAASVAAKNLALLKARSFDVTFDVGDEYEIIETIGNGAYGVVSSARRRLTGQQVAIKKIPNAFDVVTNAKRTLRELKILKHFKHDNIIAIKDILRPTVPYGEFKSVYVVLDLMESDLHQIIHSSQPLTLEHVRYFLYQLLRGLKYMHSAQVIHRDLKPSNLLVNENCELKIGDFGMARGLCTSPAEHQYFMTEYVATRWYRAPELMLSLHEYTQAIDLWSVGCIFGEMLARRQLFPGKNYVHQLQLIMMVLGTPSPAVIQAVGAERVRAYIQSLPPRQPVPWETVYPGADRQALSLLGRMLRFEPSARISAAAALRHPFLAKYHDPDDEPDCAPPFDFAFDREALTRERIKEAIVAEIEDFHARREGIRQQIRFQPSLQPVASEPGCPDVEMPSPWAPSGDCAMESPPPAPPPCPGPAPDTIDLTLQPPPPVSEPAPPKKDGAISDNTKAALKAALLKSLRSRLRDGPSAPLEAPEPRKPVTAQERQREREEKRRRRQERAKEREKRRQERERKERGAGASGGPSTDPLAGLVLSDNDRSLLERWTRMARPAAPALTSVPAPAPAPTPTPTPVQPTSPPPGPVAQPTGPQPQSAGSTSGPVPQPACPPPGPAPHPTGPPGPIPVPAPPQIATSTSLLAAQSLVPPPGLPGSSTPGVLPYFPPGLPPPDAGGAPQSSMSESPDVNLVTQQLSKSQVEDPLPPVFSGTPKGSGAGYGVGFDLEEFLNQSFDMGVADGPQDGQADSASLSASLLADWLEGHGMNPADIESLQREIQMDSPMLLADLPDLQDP
# [6] = viability rescue of complex I mutant cybrids, primary screen, cell-based, galactose medium, ATP luminescence (AID 1645843;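 active = z-score of at least 1.8 in each of two replicates, scored against plate mean and spread of sample wells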;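 note: positive z means more ATP and so rescue of galactose-driven cybrid death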); conditions: complex I mutant cybrid cells, 72 h, stronger effect = higher value
# [7] = polyglutamine-triggered caspase-3 activation inhibitors, cell-based (AID 1583); conditions: polyglutamine-induced caspase-3 activation, cell assay; stronger effect = higher value;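 tested at 10 µM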
# [8] = suppressors of polyQ aggregation in yeast, 75Q-TubU reporter (AID 1593); conditions: Yeast 75Q polyglutamine aggregation reporter
# [9] = rescue of polyQ-huntingtin neuronal dysfunction in worms, whole organism, C. elegans mechanosensory neurons, N-terminal huntingtin (AID 1599); conditions: touch response, stronger effect = higher value
# [10] = inhibitors of mitochondrial cytochrome c release, biochemical, purified mitochondria (AID 1603); conditions: stronger effect = lower value;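 note: mouse liver mitochondria challenged with calcium chloride; signal normalized to the plate average as 100%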
# [11] = inhibitors of polyQ protein aggregation (AID 1604); conditions: polyglutamine-induced protein aggregation inhibition assay; stronger effect = higher value; tested at 2.5 µM
# [12] = enhancers of glutamate uptake in motor neurons, MN-1 cell line (AID 1612); conditions: MN-1 motor neuron cells, stronger effect = higher value;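 note: tested at 1 µM final; 0% = mean of DMSO vehicle wells on each plate; positive means more glutamate uptake than control and negative means less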
# [13] = reducers of polyQ inclusions in PC12 cells, cell-based, NGF-treated PC12, GFPQ80 (AID 1614); conditions: PC12 NGF-treated GFP-polyQ80 inclusion reduction;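 note: lower means fewer inclusions and 0 means no inclusions at all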
# [14] = suppressors of polyglutamine aggregation in yeast, 75Q-TubH (AID 1616); conditions: S. cerevisiae 75Q-TubH polyglutamine aggregation suppression; stronger effect = higher value
# [15] = liver-stage malaria parasite growth inhibition, primary screen, cell-based, HepG2, luciferase luminescence, HepG2 viability (AID 624349);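 note: 100% = mean of DMSO negative control wells on the same plate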; conditions: P. berghei liver stage in HepG2, luciferase luminescence, concentration not given here; parasite load remaining: stronger effect = lower value; viability: measured here: HepG2 viability without parasites
# [16] = sensitizers of A549 cells to miR-34 induction, primary screen, imaging, A549 dox-inducible miR-34, nuclei and caspase counts (AID 1347080;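 active = compounds whose cell count with miR-34 switched on is under 0.7 times the count with it off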); conditions: A549 miR-34 inducible, Hoechst nuclei count, 48 h
# [17] = measured here: epithelial PC-3E GFP cell survival
# [18] = measured here: mesenchymal TEM4-18 mCherry cell survival
# [19] = MELAS cybrid survival, CellTiter-Glo 48 h, stronger effect = higher value
# [20] = Rieske KO mouse fibroblast survival, CellTiter-Glo 72 h
# [21] = stronger effect = lower value, cell number ratio, induced over uninduced
# [22] = measured here: relative caspase fold change +Dox/-Dox
# [23] = measured here: total cells with miR-34 induction, stronger effect = lower value
# [24] = measured here: total cells without miR-34 induction
compound,measurement,setting,value
CN(C)CCC(c1ccc(Br)cc1)c1ccccn1 (configuration not stated),inhibition,[1],5% (inactive)
same,red/green cell ratio (normalised),[2],1.05 (inactive)
same,normalised cell number,[2]; [17],1.13
same,normalised cell number,[2]; [18],1.19
same,z-score,[3]; [19],-0.114 (inactive) and -0.273 (inactive) and -0.659 (inactive)
same,z-score,[3]; [20],-0.476 and -0.248 and 0.132
same,remaining NAD,[4],10 nM (inactive)
same,luciferase signal,[5],48 AU (inactive)
same,z-score,[6],-0.18 (inactive) and -0.16 (inactive) and 0.035 (inactive)
CC(C)Cn1c(=O)n(C)c(=O)c2[nH]cnc21,inhibition,[7],10.7%
same,score,[8],1.18
same,rescue above control,[9],-7.15
same,cytochrome c release ratio,[10],0.66
same,inhibition of aggregation,[11],80.3%
same,glutamate uptake change,[12],11.7%
same,inclusion score,[13],2
same,aggregation suppression score,[14],1.34
same,parasite load remaining,[15],31.6% (inactive)
same,viability,[15],71.5%
same,inhibition,[1],-0.657% (inactive) and 4.73% (inactive)
same,red/green cell ratio (normalised),[2],0.79 (inactive) and 0.82 (inactive)
same,normalised cell number,[2]; [17],1.26 and 1.32
same,normalised cell number,[2]; [18],1 and 1.09
same,z-score,[3]; [19],-0.413 (inactive) and 0.263 (inactive)
same,z-score,[3]; [20],0.307 and 0.838
same,luciferase signal,[5],504 AU (active)
same,z-score,[6],0.71 (inactive) and -0.29 (inactive) and 0.67 (inactive)
CC(=O)Oc1cccc(C(=O)O)c1OC(C)=O,inhibition,[1],0.748% (inactive)
same,red/green cell ratio (normalised),[2],0.81 (inactive)
same,normalised cell number,[2]; [17],1.05
same,normalised cell number,[2]; [18],0.86
same,remaining NAD,[4],10 nM (inactive)
Cn1nnnc1SCC1=C(C(=O)O)N2C(=O)C(NC(=O)C(OC=O)c3ccccc3)C2SC1 (configuration not stated),inhibition,[7],20.1%
same,score,[8],1.46
same,rescue above control,[9],-9.96
same,cytochrome c release ratio,[10],1.54
same,inhibition of aggregation,[11],91.6%
same,glutamate uptake change,[12],-5.89%
same,inclusion score,[13],2
same,aggregation suppression score,[14],1.26
same,parasite load remaining,[15],85.6% (inactive) and 51.5% (inactive)
same,viability,[15],73.8% and 102%
same,inhibition,[1],0.99% (inactive)
same,red/green cell ratio (normalised),[2],0.82 (inactive)
same,normalised cell number,[2]; [17],1.29
same,normalised cell number,[2]; [18],1.06
same,fold change,[16]; [21],0.922 (inactive)
same,fold change,[16]; [22],2.94
same,cell count,[16]; [23],11600
same,cell count,[16]; [24],12600
N[C@H](Cc1ccccc1)C(=O)O,inhibition,[7],15.8%
same,score,[8],1.59
same,rescue above control,[9],-4.58
same,cytochrome c release ratio,[10],0.85
same,inhibition of aggregation,[11],56.8%
same,glutamate uptake change,[12],4.25%
same,inclusion score,[13],2
same,aggregation suppression score,[14],1.21
same,parasite load remaining,[15],140% (inactive)
same,viability,[15],87.2%
same,inhibition,[1],6.57% (inactive)
same,red/green cell ratio (normalised),[2],1.1 (inactive)
same,normalised cell number,[2]; [17],0.82
same,normalised cell number,[2]; [18],0.9
same,remaining NAD,[4],98 nM (active)
same,luciferase signal,[5],56 AU (inactive)
O=C1NS(=O)(=O)c2ccccc21,inhibition,[7],13.8%
same,score,[8],0.92
same,rescue above control,[9],-8.57
same,cytochrome c release ratio,[10],0.95
same,inhibition of aggregation,[11],78.3%
same,glutamate uptake change,[12],6.02%
same,inclusion score,[13],2
same,aggregation suppression score,[14],1.22
same,parasite load remaining,[15],95.1% (inactive) and 37.4% (inactive)
same,viability,[15],71.8% and 92.3%
same,inhibition,[1],10.4% (inactive)
same,red/green cell ratio (normalised),[2],1.14 (inactive)
same,normalised cell number,[2]; [17],1.03
same,normalised cell number,[2]; [18],1.17
same,remaining NAD,[4],10 nM (inactive)
same,luciferase signal,[5],40 AU (inactive)
CCCCCCCCCCCCCCCC(=O)OC/C=C(C)/C=C/C=C(C)/C=C/C1=C(C)CCCC1(C)C,inhibition,[7],-19.1%
same,score,[8],1.38
same,rescue above control,[9],3.93
same,cytochrome c release ratio,[10],1.03
same,inhibition of aggregation,[11],46%
same,glutamate uptake change,[12],4.94%
same,inclusion score,[13],2
same,aggregation suppression score,[14],0.6
same,parasite load remaining,[15],174% (inactive) and 50.5% (inactive)
same,viability,[15],86.2% and 95%
same,inhibition,[1],1.58% (inactive)
same,red/green cell ratio (normalised),[2],1.41 (inactive)
same,normalised cell number,[2]; [17],0.95
same,normalised cell number,[2]; [18],1.34
same,fold change,[16]; [21],0.809 (inactive)
same,fold change,[16]; [22],0.861
same,cell count,[16]; [23],9920
same,cell count,[16]; [24],12300
same,remaining NAD,[4],10 nM (inactive)
same,luciferase signal,[5],624 AU (active)
C[n+]1c2cc(N)ccc2cc2ccc(N)cc21,score,[8],0.44
same,rescue above control,[9],0
same,cytochrome c release ratio,[10],0.97
same,inhibition of aggregation,[11],91.3%
same,glutamate uptake change,[12],14.1%
same,aggregation suppression score,[14],0.101
same,parasite load remaining,[15],25.5% (inactive) and -0.145% (inactive)
same,viability,[15],41.9% and 34.3%
same,inhibition,[1],-0.987% (inactive)
same,red/green cell ratio (normalised),[2],0.5 (active)
same,normalised cell number,[2]; [17],0.8
same,normalised cell number,[2]; [18],0.4
same,fold change,[16]; [21],1.05 (inactive)
same,fold change,[16]; [22],0.642
same,cell count,[16]; [23],1590
same,cell count,[16]; [24],1510
same,remaining NAD,[4],10 nM (inactive)
same,luciferase signal,[5],24 AU (inactive)
CCCCCCCCCc1ccc(OCCOCCOCCOCCOCCOCCOCCOCCOCCO)cc1,parasite load remaining,[15],-0.79% (active)
same,viability,[15],85%
same,inhibition,[1],-15.2% (inactive)
same,red/green cell ratio (normalised),[2],1.03 (inactive)
same,normalised cell number,[2]; [17],1.14
same,normalised cell number,[2]; [18],1.18
same,fold change,[16]; [21],0.78 (inactive)
same,fold change,[16]; [22],2.5
same,cell count,[16]; [23],2440
same,cell count,[16]; [24],3120
same,remaining NAD,[4],10 nM (inactive)
same,luciferase signal,[5],40 AU (inactive)
CC1(C)S[C@@H]2C(N3C(=O)[C@@H](c4ccccc4)NC3(C)C)C(=O)N2[C@H]1C(=O)O (some centres not stated),inhibition,[7],4.02%
same,score,[8],1.26
same,rescue above control,[9],-1.6
same,cytochrome c release ratio,[10],0.9
same,inhibition of aggregation,[11],49.2%
same,glutamate uptake change,[12],4.63%
same,inclusion score,[13],2
same,aggregation suppression score,[14],1.31
same,parasite load remaining,[15],110% (inactive) and 71.1% (inactive)
same,viability,[15],76.4% and 94.5%
same,inhibition,[1],-0.481% (inactive)
same,red/green cell ratio (normalised),[2],1.14 (inactive)
same,normalised cell number,[2]; [17],0.94
same,normalised cell number,[2]; [18],1.08
same,fold change,[16]; [21],0.886 (inactive)
same,fold change,[16]; [22],0.799
same,cell count,[16]; [23],11200
same,cell count,[16]; [24],12600
CCN(CC)Cc1ccc(Nc2ccnc3cc(Cl)ccc23)cc1O,inhibition,[7],-50.2%
same,score,[8],1.49
same,rescue above control,[9],8.25
same,cytochrome c release ratio,[10],0.74
same,inhibition of aggregation,[11],65.5%
same,glutamate uptake change,[12],1.51%
same,aggregation suppression score,[14],1.68
same,parasite load remaining,[15],-0.345% (active) and 0.905% (inactive)
same,viability,[15],63% and 59.3%
same,inhibition,[1],4.92% (inactive)
same,red/green cell ratio (normalised),[2],0.8 (inactive)
same,normalised cell number,[2]; [17],1.14
same,normalised cell number,[2]; [18],0.91
same,fold change,[16]; [21],0.936 (inactive)
same,fold change,[16]; [22],0.896
same,cell count,[16]; [23],8520
same,cell count,[16]; [24],9100

# Source: PubChem BioAssay
